Data: PubChem BioAssay (NCI)
About 83,000 compounds went through this panel and 20% of them were active in at least one assay; those are over-represented in the sample as a whole.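 Growth was measured after 48 h exposure to one concentration of compound in 96-well plates. Values under 10 count as active.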 Unmarked numbers belong to inactive results. The source made the active and inactive calls.

Tested on: NCI-H23 lung
Assay: NCI-60 one-dose screen, 48 h (100 = growth as untreated, 0 = no growth, -100 = all killed)
Conditions: 10 µM unless noted
Protocol: Growth inhibition of the NCI-H23 human Non-Small Cell Lung tumor cell line is measured as a screen for anti-cancer activity. Cells are grown in 96 well plates and exposed to the test compound for 48 hours. Compounds are tested at a single concentration, which is 10^-5 M for most compounds. The reported endpoint is percent growth (GI% or GIPRCNT), where numbers from 0 - 100% represent growth inhibition, and numbers from -100% - 0 represent cell death. For example, a value of 40 represents 60% growth inhibition. A value of 0 means no net growth occurred over the course of the experiment. A value of -40 indicates 40% of cells at the beginning of the experiment died by the end of the experiment. A value of -100 means all cells are dead at the end of the experiment.
NCI-60 Human Tumor Cell Lines Screen was performed using the standard one-dose NCI protocol, which is described in more detail at https://dtp.cancer.gov/discovery_development/nci-60/default.htm.
Compounds with GIPRCNT values below 10 were considered active. Activity score was based on GIPRCNT using the following formula: […]
Score is 0 for GIPRCNT values of 100 or above, 50 for GIPRCNT values of 0, and 100 for GIPRCNT values of -100.

**Q.** `COC(=O)CC(=O)C(=O)OC` was tested. Which growth did it give?
**A.** 103%

**Q.** `COc1nc(OC)nc(-c2cc(-c3cc(OC)c(OC)c(OC)c3)no2)n1` was tested. Which growth did it give?
**A.** 101%

**Q.** How did the growth turn out when `O=C(/C=C\c1ccccc1Cl)c1ccccc1` was run?
**A.** 91.9%

**Q.** Which growth does the source give for `O=C(Nc1cccc(Cn2c(=O)[nH]c3ccc(Oc4ncccn4)cc3c2=O)c1)c1cc(Cl)cc(Cl)c1` here?
**A.** 74.1%

**Q.** `COc1ccc(C(=O)N2N=C(c3ccc(Br)cc3)CC2c2cn(-c3ccccc3)nc2-c2ccccc2)cc1` (stereo not given) was tested. Which growth did it give?
**A.** 42.4%

**Q.** With `Nc1ccc(S(=O)(=O)c2ccc(NO)cc2)cc1` as the compound, how does the growth read?
**A.** 100%

**Q.** For `CCOC(=O)c1ccc2n1CCCc1cnc(NC(C)=O)nc1-2`, which growth is on record?
**A.** 112%

**Q.** How did the growth turn out when `NC(CSC(c1ccccc1)(c1ccccc1)c1ccccc1)C(=O)NCC(=O)O` (stereo not given) was run?
**A.** 86.3%

**Q.** `OCC(O)C(O)CC1SCCS1` (stereo not given) was tested. Which growth did it give?
**A.** 97.3%

**Q.** With `CC(=O)Nc1nc(C)c(C(=O)N/N=C/N2CCOCC2)s1` as the compound, how does the growth read?
**A.** 106%

**Q.** How did the growth turn out when `CC(=O)NCCN` was run?
**A.** 111%

**Q.** Which growth does the source give for `COC(=O)c1ccc2[nH]c(O)c(C(=Nc3ccc(N(C)C(=O)CN4CCN(C)CC4)cc3)c3ccc(CCO)cc3)c2c1` here?
**A.** 57.1%

**Q.** How did the growth turn out when `O=C(c1ccccc1)c1ccccc1-c1ccccc1` was run?
**A.** 46.2%

**Q.** `COc1ccc(C(=O)c2no[n+]([O-])c2C(=O)c2ccc(OC)cc2)cc1` was tested. Which growth did it give?
**A.** 89.6%

**Q.** `CCC(C)CC(N)O` (stereo not given) was tested. Which growth did it give?
**A.** 105%

**Q.** For `COC1=C(OC)C(=O)c2ccccc2C1=O`, which growth is on record?
**A.** 81.5%

**Q.** `O=C(OCC1CC2(Cl)C(Cl)=C(Cl)C1(Cl)C2(Cl)Cl)C1C(C(=O)OCC2CC3(Cl)C(Cl)=C(Cl)C2(Cl)C3(Cl)Cl)C2(Cl)C(Cl)=C(Cl)C1(Cl)C2(Cl)Cl` (stereo not given) was tested. Which growth did it give?
**A.** 105%

**Q.** With `NC(=O)c1c(Nc2ccccc2)nn2cc(-c3nc4ccccc4s3)c(N)nc12` as the compound, how does the growth read?
**A.** 95.2%

**Q.** For `COc1cc(Cn2ccc3c2-c2oncc2CC3)cc(OC)c1`, which growth is on record?
**A.** 30.1%

**Q.** Which growth does the source give for `O=P(OCCCl)(OCCCl)C(O)c1ccccc1Cl` (stereo not given) here?
**A.** 106%

**Q.** How did the growth turn out when `CCCC(=O)NNc1[nH]c(-c2ccc(OC)cc2)cc1C(=O)OCC` was run?
**A.** 95.4%

**Q.** Which growth does the source give for `Cc1ccc(S(=O)(=O)N/N=C2\CC3CCC2C3)cc1` (stereo not given) here?
**A.** 117%

**Q.** With `N=C(N)N=Nc1ccc(NN=C(N)N)c2ccccc12` as the compound, how does the growth read?
**A.** 106%

**Q.** `C/C(=N\Nc1ccc(Cl)cn1)c1ccccn1` was tested. Which growth did it give?
**A.** 11.6%

**Q.** `N#Cc1c2cccnc2c2nnc3cc(Cl)c(Cl)cc3n12` was tested. Which growth did it give?
**A.** -20.2% (active)

**Q.** `O=C(N/N=C\c1ccc(Cl)cc1)C(=O)N/N=C\c1ccc(Cl)cc1` was tested. Which growth did it give?
**A.** 102%

**Q.** For `CC(=O)OCC1O[C@@H](OC(C)=O)[C@@H](NC(=O)NS(=O)(=O)c2ccccc2)C(OC(C)=O)[C@@H]1OC(C)=O` (stereo not given in full), which growth is on record?
**A.** 113%

**Q.** How did the growth turn out when `Ic1ccc(SSc2ccc(I)cc2)cc1` was run?
**A.** 98%

**Q.** Which growth does the source give for `O=C1C(=O)c2ccccc2C(O)=C1CCCc1ccc(C2CCCC2)cc1` here?
**A.** 36.5%

**Q.** Which growth does the source give for `CC1(C)Oc2cc3oc(=O)ccc3cc2C[C@@H]1OCCOS(=O)(=O)c1ccc(C#N)cc1` here?
**A.** 91.8%

**Q.** For `CCOC(=O)/C(C#N)=C(/CC)OCC`, which growth is on record?
**A.** 110%

**Q.** With `CC(=O)Oc1cc2ccccc2cc1C(C)C` as the compound, how does the growth read?
**A.** 107%

**Q.** Which growth does the source give for `O=C(CN1C(=O)NC(c2ccccc2)(c2ccccc2)C1=O)c1ccc(N2CCCC2)cc1` here?
**A.** 72.2%

**Q.** For `O=C(Nc1ccc(-n2cc(-c3ccncc3)c(-c3ccc(Cl)c(O)c3)n2)cc1)c1cc(C(F)(F)F)cc(C(F)(F)F)c1`, which growth is on record?
**A.** 63.8%

**Q.** With `CC[N+](C)(C)N` as the compound, how does the growth read?
**A.** 114%

**Q.** Which growth does the source give for `CCOC(=O)CCCCCCCCC(=O)OCC` here?
**A.** 96.3%

**Q.** With `COc1cc(NC(=O)CSc2nc3ccc(Cl)cc3c(=O)n2-c2ccc(F)cc2)cc(OC)c1OC` as the compound, how does the growth read?
**A.** 85.2%

**Q.** For `CC(=O)N1N=C(c2ccc(Cl)cc2)CC1c1cn(-c2ccccc2)nc1-c1ccc([N+](=O)[O-])cc1` (stereo not given), which growth is on record?
**A.** 101%

**Q.** Which growth does the source give for `CCCCCCNc1nc(N2CCOCC2)c2[nH]c(NCCCCCC)nc2n1` here?
**A.** -94.5% (active)

**Q.** For `CCCCCCCCCCCCCCCCNC(=O)Nc1ccc(C)c(NC(=O)NCCCCCCCCCCCCCCCC)c1`, which growth is on record?
**A.** 111%
